Data: PubChem BioAssay (NCATS)
Records with an inconclusive call do not appear. Active and inactive are the calls of the source. Unless noted, the call rests on the fitted dose curve; in most records, active means well fitted curve in the direction sought with a large enough effect; inconclusive means small, poorly fitted or top-dose-only effect, or another doubt; inactive means no such curve, though single readings can be large; an effect the other way counts as inactive or inconclusive.

Columns and labels:
[1] = High Content Imaging Cell-Based qHTS for Inhibitors of the mTORC1 Signaling Pathway in MEF Cells (AID 2667);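 further: Tsc2-/- p53-/- MEFs stably re-expressing wild-type Tsc2 exposed 24 h; series mostly up to about 38 µM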
Procedure, shortened: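 WT MEFs (Tsc2-/-, p53-/- re-expressing Tsc2), in DMEM + 10% FBS, were treated with compound for 24 h at 37 C. Cells were then fixed and stained for phospho-rpS6 Ser235/236 with propidium iodide as cell count. Values are % positive cells, with thresholds set against rapamycin-treated cells.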

[2] = Cytometry Cell-Based qHTS for Inhibitors of the mTORC1 Signaling Pathway in MEF cells (AID 2668);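 further: Tsc2-/- p53-/- mouse embryonic fibroblasts stably re-expressing wild-type Tsc2; percent cells positive for phospho-rpS6 Ser235/236 relative to propidium iodide stain; series mostly up to about 38 µM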
Procedure, shortened: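 MEFs (Tsc2-/-, p53-/- stably expressing WT Tsc2) treated 24 h at 37 degree Celsius, fixed, stained with Alexa-488 anti-phospho-rpS6 Ser235/236 and propidium iodide; Acumen laser scanning. Reported as % positive cells, phospho-S6 normalized to PI.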

[3] = Validation screen for small molecules that induce DNA re-replication in MCF 10A normal breast cells (AID 463097); further: nearly all actives have a fitted effect of over 60% in size; further: potency means the concentration at half of the fitted maximal effect
Procedure, shortened: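 MCF 10A cells exposed to compound 48 hr at 37 C, 5% CO2, then Hoechst-stained 40 min. Laser-scanning imaging of nuclear DNA content (405 nm ex, 500-530 nm em); re-replication scored as rise in nuclei with elevated fluorescence intensity.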

[4] = biological target: Ubiquitin carboxyl-terminal hydrolase 2 (Homo sapiens) (UniProt O75604); assay: qHTS Validation Assay for Inhibitors of Ubiquitin-specific Protease USP2a Using CHOP2 as the Reporter (AID 463106)
Procedure, shortened: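 USP2 core (10 nM final) was preincubated with compound 30 min at RT in pH 8.0 Tris/CaCl2/beta-ME/CHAPS buffer. Ub-CHOP2 and reporter substrate (25 nM final each) were then added, with fluorescence (Ex 485/Em 531) read after 60 min. Data were normalized to NEM full inhibition and fitted to concentration-response curves.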

[5] = biological target: DNA polymerase III PolC-type (Bacillus subtilis (strain 168)) (UniProt P13267); assay: qHTS Validation Assay for the Inhibitors of DNA Replication in Gram-Positive Bacteria (AID 485295);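 further: PicoGreen fluorescence of double-stranded DNA made on primed circular M13 template; series mostly up to about 57 µM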
Procedure, shortened: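 Reconstituted B. subtilis Pol III holoenzyme (PolC, beta clamp, SSB, primase) preincubated with compound, then M13Gori single-stranded circular template with dNTPs/NTPs added; room temperature reaction. Stopped with EDTA/PicoGreen; dsDNA fluorescence read, EDTA as full-inhibition control.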

[6] = biological target: Tumor susceptibility gene 101 protein (Homo sapiens) (UniProt Q99816); assay: qHTS Validation Assay for Iinhibitors of HIV-1 Budding by Blocking the Interaction of PTAP/TSG101 (AID 485342; calls by dose curve)
Procedure, shortened: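 Tsg101 binding domain (10 uM) with FITC-labeled PTAP peptide (50 nM) in HEPES pH 7.5 buffer, 20 min at r.t. with compounds. Binding measured by fluorescence polarization.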

[7] = qHTS Validation Assay to Find Inhibitors of Chronic Active B-Cell Receptor Signaling (AID 485345; active means well fitted curve in the direction sought with a large enough effect in the main read-out, with a control signal flat, not every such curve was filed as active)
Procedure, shortened: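 TMD8 ABC-DLBCL cells stably carrying doxycycline-inducible IkappaBalpha–green luciferase fusion plus unfused red luciferase; compounds 46 uM to 3 nM, 4 h at 37C with doxycycline. Corrected green/red luminescence ratio normalized to 10 uM MG-132 and basal cell wells; curves fitted.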

[8] = biological target: Beta-2 adrenergic receptor (Homo sapiens) (UniProt P07550); assay: qHTS validation assay of beta-arrestin-biased ligands of beta2-adrenergic receptor (AID 485366)
Procedure, shortened: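 Arrestin-recruitment (Tango) reporter: ligand-bound beta2-AR recruits beta-arrestin, releasing tTA, which upregulates luciferase. Titrations of up to 46 microM incubated 18 hr at 37 degrees C before luminescent readout.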

[9] = Quantitative high throughput screen for delayed death inhibitors of the malarial parasite plastid, 48 hour incubation (AID 488752); further: nearly all actives have a fitted effect of over 65% in size; further: potency means the concentration at half of the fitted maximal effect
Procedure, shortened: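 Readout is firefly luciferase luminescence from a reporter integrated into the parasite genome, with lower signal taken as inhibited growth. Infected red cells (0.1% parasitemia, 2% hematocrit final) are cultured with compound for one 48 h cycle at 37 C.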

[10] = biological target: Thioredoxin reductase 1, cytoplasmic (Rattus norvegicus) (UniProt O89049); assay: qHTS Assay for Substrates of Mammalian Selenoprotein Thioredoxin Reductase 1 (TrxR1) (AID 488772);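 further: NADPH fluorescence in the first read after selenite addition and not the 8 min delta; series mostly up to about 57 µM; a drop in NADPH fluorescence below the no-compound background marks a TrxR1 substrate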
Procedure, shortened: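 Quantitative HTS in Tris-HCl buffer at pH 7.5 with EDTA and Tween-20, using rat TrxR1, 400 uM NADPH and 400 uM selenite (final). A fall in initial NADPH fluorescence relative to background marked substrate behaviour.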

[11] = biological target: Thioredoxin reductase 1, cytoplasmic (Rattus norvegicus) (UniProt O89049); assay: qHTS Assay for Inhibitors of Mammalian Selenoprotein Thioredoxin Reductase 1 (TrxR1) (AID 488773); conditions: Potency: inhibition;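 further: drop in NADPH fluorescence over an 8 min run after selenite addition; series mostly up to about 57 µM; nearly all actives have a fitted effect of over 40% in size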
Procedure, shortened: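 Steps: enzyme (90 nM) plus NADPH (400 uM final), 5 min at ~22 deg C; compound added, 15 min; selenite (400 uM final) added; fluorescence followed for 8 min. Concentration-response curves derived from the normalized delta values.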

[12] = biological target: Flap endonuclease 1 (Homo sapiens) (UniProt P39748); assay: qHTS Validation Assay for the Inhibitors of Human Flap endonuclease 1 (FEN1) (AID 488816)
Procedure, shortened: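 Human FEN1 (10 nM) preincubated 15 min at room temperature with compounds, then flap DNA substrate added at 50 nM final. Fluorescence read at 0 and 15 min; concentration-response fitted with four-parameter Hill equation.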

[13] = biological target: M-phase phosphoprotein 8 (Homo sapiens) (UniProt Q99549); assay: qHTS Validation Assay for Inhibitors for MPP8 Chromodomain Interactions with Methylated Histone Tails (AID 488949); further: top concentration of the series differs between compounds; nearly all actives have a fitted effect of over 55% in size
Procedure, shortened: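 MPP8 (50 nM) was pre-bound to 50 nM biotinylated H3(1-18)K9me3 peptide in PBS pH 7.4 with 0.01% Tween-20. Compounds were then added for 30 min at room temperature, and complex disruption was read by AlphaScreen with streptavidin donor and nickel-chelate acceptor beads.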

[14] = biological target: Chromobox protein homolog 1 (Homo sapiens) (UniProt P83916); assay: qHTS Validation Assay for Inhibitors of HP1-beta Chromodomain Interactions with Methylated Histone Tails (AID 488953);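 further: loss of AlphaScreen luminescence from HP1-beta binding biotinylated H3K9me3 peptide; series mostly up to about 110 µM; nearly all actives have a fitted effect of over 50% in size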
Procedure, shortened: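 50 nM HP1-beta + 50 nM biotin-H3(1-18)K9me3, PBS pH 7.4, 0.01% Tween-20, 30 min RT; compound added, 30 min RT; AlphaScreen beads 10 ug/mL final, 30 min dark; luminescence read.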

[15] = biological target: Transient receptor potential cation channel subfamily V member 1 (Homo sapiens) (UniProt Q8NER1); assay: HTS Assay for Compounds that Act as Enhancers of the Vanilloid Receptor 1 (AID 488979)
Procedure, shortened: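 TRPV1 cells loaded with Fluo-8 calcium dye; compound added and Ca2+ signal (ex 480/em 520 nm) followed 3 min, then capsaicin at EC20 added and read 2 more min to detect enhancement.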

[16] = biological target: D(1A) dopamine receptor (Homo sapiens) (UniProt P21728); assay: HTS Assay for Allosteric Agonists of the Human D1 Dopamine Receptor: Primary Screen for Agonists (AID 488981)
Procedure, shortened: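 Tetracycline-induced HEK293 Trex D1 cells with forced coupling to calcium, loaded with no-wash calcium dye; kinetic fluorescence read 180 s after compound addition for agonism, then a further 180 s after an EC20 dopamine challenge for potentiation.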

[17] = Quantitative high throughput screen for delayed death inhibitors of the malarial parasite plastid, 96 hour incubation (AID 488745); further: nearly all actives have a fitted effect of over 70% in size; further: potency means the concentration at half of the fitted maximal effect
Procedure, shortened: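 Infected erythrocytes were added to compound in Albumax-supplemented RPMI 1640 at 0.1% parasitemia and 2% hematocrit (final), incubated 96 h at 37 C under 5% CO2, then luciferase reagent was added and luminescence measured.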

[18] = biological target: Methanococcus maripaludis chaperonin (MmCpn) (UniProt Q6LX38); assay: High-Throughput Screening for Modulators of Cytosolic Chaperonin Activity: MmCpn Primary Screen (AID 488978);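 further: 50 nM MmCpn enzyme hydrolysing 30 µM ATP at 37 °C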
Procedure, shortened: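 MmCpn at 50 nM final was preincubated 5 min at RT with compound. ATP was then added at 30 uM final for 10 min at 37 C. ADP formed was detected by Transcreener HTRF (665/590 nm).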

[19] = biological target: Thyrotropin receptor (Homo sapiens) (UniProt P16473); assay: qHTS Assay for Antagonists of the Thyroid Stimulating Hormone Receptor (AID 488980); further: series mostly up to about 58 µM
Procedure, shortened: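 TSHR-transfected HEK293 cells (2000/well) in HEPES-buffered HBSS with 70 uM RO 20-1724 were stimulated with 4 nM TSH (EC80, final) in the presence of compound. cAMP was measured by HTRF competition after lysis and 30 min at RT.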

[20] = biological target: ATP-dependent 6-phosphofructokinase (Trypanosoma brucei brucei) (UniProt O15648); assay: qHTS Validation Assay to Find Inhibitors of T. brucei phosphofructokinase (AID 485368); conditions: outcome: dose series up to 57.5 µM
Procedure, shortened: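 Steps: substrate mix (0.5 mM F6P, 0.1 mM ATP, MgCl2, TEA pH 8.0); compound; 1.25 nM T. brucei PFK; 45 min RT; ATP depletion 10 min; ADP-to-ATP detection 10 min; luminescence read; curve fitting and classification.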

Measured: Potency

Beta-2 adrenergic receptor (Homo sapiens), sequence (P07550 whole entry, looked up): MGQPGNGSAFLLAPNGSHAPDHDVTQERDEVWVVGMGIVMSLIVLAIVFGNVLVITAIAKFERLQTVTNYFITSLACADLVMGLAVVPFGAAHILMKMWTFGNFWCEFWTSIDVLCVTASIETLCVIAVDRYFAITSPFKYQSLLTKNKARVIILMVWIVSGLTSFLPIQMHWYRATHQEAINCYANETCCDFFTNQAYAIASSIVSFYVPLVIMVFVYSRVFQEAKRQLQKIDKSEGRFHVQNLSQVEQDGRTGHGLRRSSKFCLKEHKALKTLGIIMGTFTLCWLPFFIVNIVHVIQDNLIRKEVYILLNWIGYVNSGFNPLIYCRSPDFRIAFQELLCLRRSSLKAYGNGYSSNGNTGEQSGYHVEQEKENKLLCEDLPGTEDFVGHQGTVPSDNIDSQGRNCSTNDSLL
Thyrotropin receptor (Homo sapiens), sequence (P16473 whole entry, looked up): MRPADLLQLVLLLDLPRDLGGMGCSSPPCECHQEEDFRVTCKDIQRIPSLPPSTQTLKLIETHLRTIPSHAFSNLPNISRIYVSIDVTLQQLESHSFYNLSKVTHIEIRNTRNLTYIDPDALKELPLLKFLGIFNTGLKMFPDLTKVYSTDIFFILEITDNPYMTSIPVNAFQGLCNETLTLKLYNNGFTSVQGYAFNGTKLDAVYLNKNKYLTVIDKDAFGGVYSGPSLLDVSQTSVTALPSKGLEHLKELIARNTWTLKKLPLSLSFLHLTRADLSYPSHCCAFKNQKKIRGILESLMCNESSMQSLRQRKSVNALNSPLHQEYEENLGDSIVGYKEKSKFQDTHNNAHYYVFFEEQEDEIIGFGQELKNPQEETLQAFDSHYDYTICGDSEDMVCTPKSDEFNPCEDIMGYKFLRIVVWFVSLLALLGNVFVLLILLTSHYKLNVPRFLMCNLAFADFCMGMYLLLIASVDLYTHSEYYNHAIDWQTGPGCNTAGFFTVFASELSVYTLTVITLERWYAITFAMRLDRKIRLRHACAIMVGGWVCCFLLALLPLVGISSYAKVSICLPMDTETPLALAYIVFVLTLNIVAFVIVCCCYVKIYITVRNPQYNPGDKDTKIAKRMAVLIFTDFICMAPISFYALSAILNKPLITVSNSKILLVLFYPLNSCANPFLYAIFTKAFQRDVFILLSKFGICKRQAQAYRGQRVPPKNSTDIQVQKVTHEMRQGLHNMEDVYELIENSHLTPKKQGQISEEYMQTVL
Transient receptor potential cation channel subfamily V member 1 (Homo sapiens), sequence (Q8NER1 whole entry, looked up): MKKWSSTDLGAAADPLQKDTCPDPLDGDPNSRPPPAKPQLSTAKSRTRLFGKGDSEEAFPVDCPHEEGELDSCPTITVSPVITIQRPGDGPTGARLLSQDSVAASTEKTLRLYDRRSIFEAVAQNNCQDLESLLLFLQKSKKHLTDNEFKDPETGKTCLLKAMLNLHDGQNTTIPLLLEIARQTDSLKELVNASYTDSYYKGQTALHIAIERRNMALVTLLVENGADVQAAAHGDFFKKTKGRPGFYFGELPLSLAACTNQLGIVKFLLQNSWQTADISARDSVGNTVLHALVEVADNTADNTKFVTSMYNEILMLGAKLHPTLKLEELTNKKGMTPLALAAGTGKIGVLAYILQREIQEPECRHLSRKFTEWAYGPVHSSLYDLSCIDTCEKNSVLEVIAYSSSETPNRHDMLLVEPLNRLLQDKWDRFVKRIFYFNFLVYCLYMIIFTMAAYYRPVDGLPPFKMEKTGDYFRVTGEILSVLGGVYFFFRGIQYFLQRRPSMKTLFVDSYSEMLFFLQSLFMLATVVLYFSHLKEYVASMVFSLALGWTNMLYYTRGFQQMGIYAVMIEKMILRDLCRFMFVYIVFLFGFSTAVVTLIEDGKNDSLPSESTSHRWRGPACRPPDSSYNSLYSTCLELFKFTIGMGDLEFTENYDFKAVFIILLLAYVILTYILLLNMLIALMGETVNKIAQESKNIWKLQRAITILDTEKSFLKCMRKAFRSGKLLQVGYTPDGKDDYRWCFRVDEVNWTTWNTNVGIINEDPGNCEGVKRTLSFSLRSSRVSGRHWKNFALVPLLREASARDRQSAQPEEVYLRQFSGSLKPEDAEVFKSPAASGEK
Flap endonuclease 1 (Homo sapiens), sequence (P39748 whole entry, looked up): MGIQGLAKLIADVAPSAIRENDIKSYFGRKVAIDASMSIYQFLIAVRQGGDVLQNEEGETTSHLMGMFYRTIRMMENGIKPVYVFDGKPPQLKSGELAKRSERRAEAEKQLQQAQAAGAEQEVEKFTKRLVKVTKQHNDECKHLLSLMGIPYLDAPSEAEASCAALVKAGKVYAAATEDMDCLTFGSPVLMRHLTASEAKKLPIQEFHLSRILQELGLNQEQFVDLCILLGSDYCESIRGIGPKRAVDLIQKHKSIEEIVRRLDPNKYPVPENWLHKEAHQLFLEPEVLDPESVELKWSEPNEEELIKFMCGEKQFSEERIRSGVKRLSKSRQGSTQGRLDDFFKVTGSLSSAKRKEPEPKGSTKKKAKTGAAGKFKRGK
Tumor susceptibility gene 101 protein (Homo sapiens), sequence (Q99816 whole entry, looked up, the tested form may be a part): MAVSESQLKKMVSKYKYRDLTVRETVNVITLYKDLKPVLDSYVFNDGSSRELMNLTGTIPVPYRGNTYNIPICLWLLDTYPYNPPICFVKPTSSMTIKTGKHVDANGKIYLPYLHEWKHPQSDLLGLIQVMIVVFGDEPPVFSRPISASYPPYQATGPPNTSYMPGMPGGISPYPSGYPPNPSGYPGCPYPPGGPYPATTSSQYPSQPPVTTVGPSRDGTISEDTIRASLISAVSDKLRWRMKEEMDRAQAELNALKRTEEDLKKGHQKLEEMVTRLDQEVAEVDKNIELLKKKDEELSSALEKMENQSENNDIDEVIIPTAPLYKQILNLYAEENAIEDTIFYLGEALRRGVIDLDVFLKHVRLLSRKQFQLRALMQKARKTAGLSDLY
M-phase phosphoprotein 8 (Homo sapiens), sequence (Q99549 whole entry, looked up): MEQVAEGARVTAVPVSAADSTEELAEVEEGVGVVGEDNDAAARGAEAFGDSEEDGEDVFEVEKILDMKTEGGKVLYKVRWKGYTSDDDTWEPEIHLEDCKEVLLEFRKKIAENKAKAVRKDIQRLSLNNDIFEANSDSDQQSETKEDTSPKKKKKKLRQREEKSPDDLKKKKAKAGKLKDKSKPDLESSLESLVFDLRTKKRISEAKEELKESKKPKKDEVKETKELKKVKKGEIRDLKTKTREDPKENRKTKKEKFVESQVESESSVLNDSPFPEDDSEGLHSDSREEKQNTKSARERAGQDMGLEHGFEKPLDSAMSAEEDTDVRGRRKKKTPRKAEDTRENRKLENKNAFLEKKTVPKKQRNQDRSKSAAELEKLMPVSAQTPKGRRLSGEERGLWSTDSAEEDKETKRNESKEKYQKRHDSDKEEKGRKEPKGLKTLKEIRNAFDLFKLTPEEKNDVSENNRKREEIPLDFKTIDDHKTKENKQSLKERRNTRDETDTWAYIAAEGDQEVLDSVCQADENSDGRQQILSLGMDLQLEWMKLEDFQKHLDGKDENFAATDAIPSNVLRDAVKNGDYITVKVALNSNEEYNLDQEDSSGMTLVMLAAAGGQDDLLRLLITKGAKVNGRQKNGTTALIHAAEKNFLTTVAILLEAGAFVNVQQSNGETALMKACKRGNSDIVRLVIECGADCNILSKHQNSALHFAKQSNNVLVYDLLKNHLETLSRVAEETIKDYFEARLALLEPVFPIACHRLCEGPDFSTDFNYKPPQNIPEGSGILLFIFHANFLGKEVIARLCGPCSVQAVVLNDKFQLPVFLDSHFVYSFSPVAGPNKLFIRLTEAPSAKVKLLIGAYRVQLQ
Chromobox protein homolog 1 (Homo sapiens), sequence (P83916 whole entry, looked up): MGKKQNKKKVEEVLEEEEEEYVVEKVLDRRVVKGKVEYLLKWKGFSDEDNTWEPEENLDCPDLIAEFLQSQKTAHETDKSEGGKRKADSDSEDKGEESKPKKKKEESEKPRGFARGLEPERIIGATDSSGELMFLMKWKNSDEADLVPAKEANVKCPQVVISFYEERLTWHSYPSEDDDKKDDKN
ATP-dependent 6-phosphofructokinase (Trypanosoma brucei brucei), sequence (O15648 whole entry, looked up): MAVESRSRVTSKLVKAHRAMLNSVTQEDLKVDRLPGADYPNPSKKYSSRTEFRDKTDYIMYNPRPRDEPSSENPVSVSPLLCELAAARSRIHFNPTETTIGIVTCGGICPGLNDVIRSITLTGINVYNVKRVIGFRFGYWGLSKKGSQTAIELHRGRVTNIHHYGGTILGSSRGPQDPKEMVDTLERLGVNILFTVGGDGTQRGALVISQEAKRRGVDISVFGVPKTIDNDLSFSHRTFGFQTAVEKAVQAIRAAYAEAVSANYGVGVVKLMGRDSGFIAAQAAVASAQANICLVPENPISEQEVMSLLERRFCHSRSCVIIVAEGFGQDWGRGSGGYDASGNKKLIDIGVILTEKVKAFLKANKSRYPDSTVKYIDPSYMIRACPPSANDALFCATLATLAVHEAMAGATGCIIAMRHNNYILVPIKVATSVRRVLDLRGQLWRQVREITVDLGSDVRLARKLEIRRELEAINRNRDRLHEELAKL
D(1A) dopamine receptor (Homo sapiens), sequence (P21728 whole entry, looked up): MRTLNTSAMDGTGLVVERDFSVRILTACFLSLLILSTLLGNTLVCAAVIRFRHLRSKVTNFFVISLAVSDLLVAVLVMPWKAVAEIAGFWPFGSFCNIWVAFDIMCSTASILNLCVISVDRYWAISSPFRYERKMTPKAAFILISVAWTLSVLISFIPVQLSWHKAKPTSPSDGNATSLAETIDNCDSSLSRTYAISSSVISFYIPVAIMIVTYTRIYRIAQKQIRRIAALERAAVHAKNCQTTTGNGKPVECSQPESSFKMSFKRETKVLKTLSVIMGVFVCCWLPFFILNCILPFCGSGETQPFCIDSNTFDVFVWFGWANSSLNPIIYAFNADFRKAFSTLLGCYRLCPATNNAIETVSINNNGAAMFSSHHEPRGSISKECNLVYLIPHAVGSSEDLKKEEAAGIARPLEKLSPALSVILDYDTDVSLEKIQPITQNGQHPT

NS(=O)(=O)c1cc2c(cc1Cl)NC(C1CC3C=CC1C3)NS2(=O)=O (stereo not drawn)
not listed: [17] | [18] | [19] | [20]
inactive: all other assays above

CN(C)CC[C@@H](c1ccc(Br)cc1)c1ccccn1
not listed: [13] | [18] | [19] | [20]
inactive: all other assays above

CN/C(=C\[N+](=O)[O-])NCCSCc1ccc(CN(C)C)o1
not listed: [12] | [13] | [14] | [20]
inactive: all other assays above

CCCNC(C)C(=O)Nc1ccccc1C (stereo not drawn)
not listed: [9] | [14] | [20]
inactive: all other assays above

NC/C=C/C(=O)O
not listed: [10] | [20]
inactive: all other assays above

CC(C)NNC(=O)c1ccncc1
not listed: [17] | [20]
inactive: all other assays above

CCOC(=O)c1cnc2c(cnn2CC)c1NN=C(C)C
not listed: [13] | [19] | [20]
inactive: all other assays above

O=C(O)CP(=O)(O)O
not listed: [5] | [13] | [17] | [20]
inactive: all other assays above

Cc1ccc(Cl)c(Nc2ccccc2C(=O)O)c1Cl
active: [3] 14.1 µM
not listed: [7] | [13] | [18]
inactive: all other assays above

Cc1cccc(C)c1NC(=O)C(C)N (stereo not drawn)
not listed: [3] | [9] | [15] | [17] | [19] | [20]
inactive: all other assays above

C#CCN(C)CCCOc1ccc(Cl)cc1Cl
not listed: [7] | [13] | [17] | [18] | [19] | [20]
inactive: all other assays above

CC(=O)Nc1nnc(S(N)(=O)=O)s1
not listed: [8] | [20]
inactive: all other assays above

CN(C)C(=O)Oc1cccc([N+](C)(C)C)c1
not listed: [9] | [17] | [20]
inactive: all other assays above

CN1CCN(CC(=O)N2c3ccccc3C(=O)Nc3cccnc32)CC1
not listed: [3] | [13] | [14] | [20]
inactive: all other assays above

COCCc1ccc(OCC(O)CNC(C)C)cc1 (stereo not drawn)
not listed: [8] | [13] | [20]
inactive: all other assays above

CC(C)(C)NCC(O)c1cc(O)cc(O)c1 (stereo not drawn)
not listed: [8] | [13] | [20]
inactive: all other assays above

Brc1c(NC2=NCCN2)ccc2nccnc12
inactive: [1] | [2] | [3] | [4] | [5] | [6] | [8] | [17] | [13] | [19] | [16]

COc1ccc(CCN(C)CCCC(C#N)(c2cc(OC)c(OC)c(OC)c2)C(C)C)cc1OC (stereo not drawn)
active: [17] 11.7 µM | [9] 8.28 µM
not listed: [7] | [18]
inactive: all other assays above

CC(C)NCC(O)c1cc(O)cc(O)c1 (stereo not drawn)
not listed: [8] | [12] | [20]
inactive: all other assays above

COc1ccc2c(c1OC)C(=O)O[C@@H]2[C@H]1c2c(cc3c(c2OC)OCO3)CCN1C
not listed: [3] | [9] | [14] | [15] | [17] | [18] | [19] | [20]
inactive: all other assays above

C(=C\c1ccccc1)/CN1CCN(C(c2ccccc2)c2ccccc2)CC1
not listed: [3] | [14] | [20]
inactive: all other assays above

CC(C)(Oc1ccc(CCNC(=O)c2ccc(Cl)cc2)cc1)C(=O)O
not listed: [3] | [9] | [13] | [15] | [17] | [18] | [19]
inactive: all other assays above

C[C@]12CCC(=O)C=C1CC[C@@H]1[C@@H]2C(=O)C[C@@]2(C)[C@H]1CC[C@]2(O)C(=O)CO
not listed: [7] | [11] | [13] | [14] | [18] | [20]
inactive: all other assays above

C=CCc1ccccc1OCC(O)CNC(C)C (stereo not drawn)
not listed: [8] | [13] | [17] | [20]
inactive: all other assays above

C[C@]12CCC(=O)C=C1CC[C@@H]1[C@@H]2CC[C@@]2(C)[C@H]1CC[C@]2(O)C(=O)CO
not listed: [7] | [12] | [18] | [20]
inactive: all other assays above

CN1C[C@H](C(=O)N[C@]2(C)O[C@@]3(O)[C@@H]4CCCN4C(=O)[C@H](Cc4ccccc4)N3C2=O)C[C@@H]2c3cccc4[nH]cc(c34)C[C@H]21
not listed: [3] | [9] | [10] | [13] | [14] | [15] | [17] | [19]
inactive: all other assays above

OC(CCN1CCCCC1)(c1ccccc1)C1CCCCC1 (stereo not drawn)
not listed: [7] | [9] | [13] | [17] | [20]
inactive: all other assays above

C[C@H](CS)C(=O)N1CCC[C@H]1C(=O)O
not listed: [4] | [10] | [11] | [12] | [13] | [14] | [15]
inactive: all other assays above
